Screening results as filed in PubChem BioAssay.
hcGAS inh – inhibitors of human cGAS; inhibition, % at 12.5 µM; Q8N884; actives 0.081% (n = 290,000); recombinant h-cGAS, ATP depletion, Kinase-Glo luminescence;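 note: 0% = vehicle reaction and 100% = reaction without DNA for no activity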
NPYLR7 ag – activates Aedes aegypti NPYLR7 receptor; activation, % at 10 µM; actives 0.15% (n = 270,000); HEK293T NPYLR7/Galpha15, GCaMP6s calcium fluorescence; AID 1259423; in the data active = activation above about 40%;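 note: 0% = vehicle and 100% = reference agonist at the receptor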
mcGAS inh – mouse cGAS inhibition by luminescence. AID 1259399. actives 0.15% (n = 160,000). recombinant cGAS, Kinase-Glo ATP depletion luminescence. Q8C6L5. inhibition, % at 12.5 µM;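 note: 0% = negative control wells and 100% = reference inhibitor with no enzyme activity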
Target sequence (Q8C6L5 whole entry, looked up): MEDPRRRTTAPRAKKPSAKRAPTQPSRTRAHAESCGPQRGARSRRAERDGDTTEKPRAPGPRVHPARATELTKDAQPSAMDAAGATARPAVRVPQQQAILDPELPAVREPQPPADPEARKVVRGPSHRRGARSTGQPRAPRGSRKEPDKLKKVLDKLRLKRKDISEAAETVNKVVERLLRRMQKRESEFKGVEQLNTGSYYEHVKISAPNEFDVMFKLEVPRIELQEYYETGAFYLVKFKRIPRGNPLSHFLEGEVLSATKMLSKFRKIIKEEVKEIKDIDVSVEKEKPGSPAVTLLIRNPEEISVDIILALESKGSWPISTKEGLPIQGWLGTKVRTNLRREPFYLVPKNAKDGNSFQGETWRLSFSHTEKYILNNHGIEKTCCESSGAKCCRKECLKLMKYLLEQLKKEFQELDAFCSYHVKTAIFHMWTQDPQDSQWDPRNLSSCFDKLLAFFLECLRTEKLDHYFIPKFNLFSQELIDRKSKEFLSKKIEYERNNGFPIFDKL
The depositor's hits bear a star; x = no result shown; ! = not active in a repeat. Sampled rows, rich in hits. Any-hit rate of the full collection: about 0.24%. Cut-off read from the data, not from the text of the source, unless noted: active = inhibition above about 40%; inactive = the rest.

SMILES	hcGAS inh	NPYLR7 ag	mcGAS inh
O=C(Nc1nnc(SCC2CC2)s1)C1CCCC1	-4.5	-5.1	-3.5
Cc1ccc(S(=O)(=O)Nc2cc(Sc3ncn[nH]3)c(O)c3ccccc23)c(C)c1	-8.2	-5.8	40.5*
CCN1CCc2c(sc(NC(=O)CS(=O)(=O)c3ccccc3)c2-c2nc3ccccc3s2)C1	-8.7	22.5	-8.1
COc1ccc(CCNC(=O)c2c(C)noc2-c2ccccc2Cl)cn1	-3.2	9.8	-8.3
COc1ccc2o/c(=N\NC(N)=S)c(-c3nc4ccccc4[nH]3)cc2c1	1.5	-2.0	x
C=c1[nH]n(-c2ccccc2)c(=O)c1=CC=C1N(C)c2ccccc2C1(C)C	-8.6	19.0	x
S=c1n(CN2CCCC2c2ccccc2)cc2ccccn12 (stereo not given)	54.9*	12.6	x
CC(C)Cc1nc(N2CCN(C(=O)COCc3ccccc3)CC2)c2c(-c3cccc(C(F)(F)F)c3)noc2n1	-2.2	15.3	-5.1
CC(=O)Nc1ccc(CN2C(=O)C(C)ON=C2c2ccccc2F)cc1 (stereo not given)	0.2	3.6	x
O=S(=O)(c1ccccc1)c1cnc2ccccc2c1Nc1ccccc1	-4.6	2.7	-3.9
CCOC(=O)Cc1cc(=O)n2[nH]cc(-c3cccc(Br)c3)c2n1	62.5*	-5.7	x
CN(C(=O)CCl)c1nnc(C23CC4CC(CC(C4)C2)C3)s1	-1.4	0.1	60.3*
C=CCn1cc(CN2CCC(c3cccc(OC)c3OC)C2)c(C)n1 (stereo not given)	-0.9	-5.3	-5.4
Cc1cc(=S)n2c([nH]c3ccccc32)c1C#N	40.5*	-8.2	x
Cc1ccc(NC(=O)C(C)OC(=O)C2CCCN2S(C)(=O)=O)cc1F (stereo not given)	-10.5	8.4	x
Cc1ccc(Cl)cc1NC(=O)Cn1c2ccccc2c(=O)c2ccccc21	1.5	-1.1	x
CSc1nc2c(c(=O)[nH]1)C(c1ccc3c(c1)OCO3)C1C(=O)CCCC1=N2 (stereo not given)	-6.8	0.0	x
Cc1nc(C(=O)N(c2cccc(C(F)(F)F)c2)C(C)C2CC2)cs1 (stereo not given)	-6.9	-4.3	-17.3
O=C(NCC1CCCN(C(=O)c2cccc(N3CCCC3=O)c2)C1)c1ccco1 (stereo not given)	-7.7	25.9	x
O=c1[nH]c(SCCO)nc2sc3c(c12)CCCC3	-1.0	40.4*	-5.5
O=c1oc(-c2ccccc2Br)nc2ccccc12	-1.5	18.8	-4.8
CCC(C(=O)N1CCN(CC(OCc2ccc(C(=O)OC)cc2)c2ccc(Cl)cc2)CC1)c1ccccc1 (stereo not given)	-6.7	x	87.9*
CC(C)(C)CC(C)(C)Nc1c(-c2ccccc2F)nc2ccccn12	-4.0	5.5	-7.3
CC1=NOC(C(=O)NCc2cccnc2N(C)CCc2ccccn2)C1 (stereo not given)	-4.7	2.0	-21.2
COc1ccccc1CCNC(=O)c1ccc(Cn2c(C)nc3ccccc32)o1	-2.8	64.2*	x
SMILES	hcGAS inh	NPYLR7 ag	mcGAS inh
CCCN(CC(=O)N(Cc1cccn1Cc1ccc(Br)cc1)C1CCCCC1)S(=O)(=O)c1cccc(C(F)(F)F)c1	-4.2	-2.9	-5.8
O=C(O)CCN1C(=O)/C(=C/c2ccc(O)cc2)SC1=S	-4.2	92.2*	-0.5
CC(C)OC(=O)C(C(=O)C(F)(F)F)c1cc(NS(=O)(=O)c2ccc(Cl)cc2)ccc1O (stereo not given)	-7.3	43.9*	x
CC1CC1C(=O)NCCC(=O)Nc1cc(Cl)ccc1-n1ccnc1 (stereo not given)	-8.4	-0.4	-13.3
O=[N+]([O-])c1cc(S(=O)(=O)Nc2cc(Cl)ccc2F)ccc1F	-2.5	40.2*	x
C=c1c(C#N)c2[nH]c(N)c(C#N)c(C)c-2/c1=C\c1ccc(O)cc1	11.4	20.8	70.8*
CCCc1nc(NCC)nc2n[nH]c(=S)n12	2.0	-0.6	x
CCOc1cc(C=C2SC(=S)N(c3ccc(OC)cc3)C2=O)ccc1O	-6.9	-4.4	-6.0
COc1ccc(OCC(=O)NCc2cc(-c3ccc4c(c3)OCO4)on2)cc1	-11.5	3.0	-7.8
Cc1ccc(Nc2nc3c([nH]2)c(=O)n(C)c(=O)n3C)cc1	-5.0	6.0	-10.6
Cc1csc(N2C(=N)SCC2=O)n1	42.2*	8.2	4.8
CCOc1ccc(C2=NC(=Cc3cc(OC)c4c(c3)OCCO4)C(=O)O2)cc1OCC	-6.0	2.1	x
O=C(c1c(-n2cccc2)sc2c1CCSC2)N1CCN(C(=O)C2COc3ccccc3O2)CC1 (stereo not given)	-4.7	3.6	x
Cc1ccc(/C=C2\SC(=S)N(CCC(=O)O)C2=O)cc1	3.7	-3.4	-1.3
CC(=O)Oc1ccc2nc(-c3ccc(Oc4ccc([N+](=O)[O-])cc4)cc3)oc(=O)c2c1	-6.8	15.0	-5.9
O=C(O)c1cnc2ccccc2c1N1CCCC1	-12.7	-2.0	-7.0
CC(=O)N1CC(CO)C2(CCN(C(=O)C3CC=CC3)CC2)C1 (stereo not given)	-8.8	x	-4.9
N#CC(=Cc1ccc(OC(F)F)cc1)C(=O)O	-2.0	0.1	49.1*
CNc1cc(-c2ccc(CN3CCCCC3)cn2)c2cc[nH]c2n1	60.1*	21.3	-6.0
COc1ccc(-c2nnc(-c3cc4c(ccc5ccccc54)oc3=O)o2)cc1	2.8	-3.7	-1.0
Oc1cc2c(cc1O)C1c3ccc(O)c(O)c3OCC1(O)C2 (stereo not given)	-8.9	4.8	49.7*
CCOc1ccc(Cl)c(C(=O)NC2(C#N)CCSC2)n1 (stereo not given)	-1.8	0.5	x
CCn1c(SCc2ccc(C(=O)NCC(C)C)cc2)nnc1-c1cccs1	-3.2	-4.7	-4.9
O=c1cc(-c2ccccc2)oc2cc(O)c(O)cc12	33.6	-4.3	29.1
O=C(NCCN1CCCCC1)c1cc2n(n1)CCN(Cc1cccc(C(F)(F)F)c1)C2=O	6.8	-6.1	46.5*
SMILES	hcGAS inh	NPYLR7 ag	mcGAS inh
O=C(NC(c1ccc(F)cc1)c1ccc2ccccc2n1)C1CCN(CCc2c[nH]c3ccccc23)CC1 (stereo not given)	-3.5	-6.3	-2.9
CCCc1nnc2c(=O)n(-c3ccccc3)ccn12	-5.8	1.1	-10.0
COc1ccc(-n2c(SCCCCC(=O)N3CCN(C(=O)c4ccccc4Cl)C(C)C3)nnc2-c2ccccc2)cc1 (stereo not given)	3.4	-0.8	-1.8
O=C(Nc1ccccc1)c1ccc(CN2CCOc3ccccc32)cc1	-5.7	0.2	x
OCCN(CCO)c1nc(N2CCCCC2)c2nc(N(CCO)CCO)nc(N3CCCCC3)c2n1	0.5	74.5*!	-3.1
COC(=O)c1c(C)c2c(c(C)c1O)OC(=O)c1c(C)c(Cl)c(O)c(Cl)c1O2	21.8	-0.9	-2.1
O=C(CCn1ccc(=O)[nH]c1=O)NCc1cc(-c2cccs2)on1	-0.1	3.0	x
O=[N+]([O-])c1ccc2nc(-c3nc4ccc([N+](=O)[O-])cc4[nH]3)[nH]c2c1	-6.9	3.8	x
CC(C)Oc1nc(-c2ccco2)n(-c2ccc(N)cc2)n1	-5.4	-1.1	x
COc1ccc(OC)c(CCNc2nc3cnc(-c4ccc5c(c4)OCO5)cc3n2C)c1	-6.6	70.6*	14.9
O=C(CN1CCCC1c1ccccc1)NCc1ccccc1 (stereo not given)	-4.9	2.9	x
COc1ccccc1OCCCOc1ccc(Br)cc1Cl	0.8	59.8*	x
